Assay results: PubChem BioAssay AID1159580 (chemical genetic matrix, 2015)
Values joined by “and” are separate entries in the source; they are usually repeats but may differ in a detail not shown here. Equal values may be shown once. Among all 5,500 compounds or so, about 2,000 (36%) were called active. About 18% were inconclusive and are not listed. Rule as the data show it: active = normalized growth mostly below about 0.91 (no sharp cut-off); inconclusive = no clear call, values can overlap the other calls; inactive = mostly above about 0.92. The list shows a part of the results.

Experiment: chemical genetic growth profiling, strain panel (AID 1159580);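 also: tested at 20 µM; growth read once vehicle control cultures reached saturation at 30 °C; 1 = growth at the plate median or of vehicle wells; lower values mean less growth of the strain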
Conditions: S. cerevisiae deletion strains, growth OD

Measured: normalized growth

COc1ccc2c(c1OC)C(=O)O[C@H]2[C@H]1c2cc3c(cc2CCN1C)OCO3
inactive: locus YAL013W, strain DEP1, hits give low values 0.997 | locus YAL021C, strain ccr4, hits give low values 0.987 | locus YAL026C, strain drs2, hits give low values 1.01 | locus YAL030W, strain snc1, hits give low values 1 | locus YBL061C, strain skt5, hits give low values 0.997 | locus YBR009C, strain hhf1, hits give low values 1.01 | locus YBR021W, strain FUR4, hits give low values 1 | locus YBR023C, strain chs3, hits give low values 0.988 | locus YBR171W, strain sec66, hits give low values 0.988 | locus YBR229C, strain ROT2, hits give low values 1.01 | locus YBR231C, strain swc5, hits give low values 1 | locus YBR279W, strain paf1, hits give low values 0.995 | locus YCL011C, strain gbp2, hits give low values 1 | locus YCL016C, strain dcc1, hits give low values 1 | locus YCL029C, strain bik1, hits give low values 1.02 | locus YCL061C, strain MRC1, hits give low values 1 | locus YCL069W, strain vba3, hits give low values 1 | locus YCR088W, strain abp1, hits give low values 1.01 | locus YDL005C, strain med2, hits give low values 0.997 | locus YDL035C, strain GPR1, hits give low values 1 | locus YDL040C, strain nat1, hits give low values 0.991 | locus YDL074C, strain BRE1, hits give low values 1.01 | locus YDL101C, strain DUN1, hits give low values 1.02 | locus YDL134C, strain PPH21, hits give low values 1 | locus YDL185W, strain tfp1, hits give low values 1 | locus YDL192W, strain arf1, hits give low values 1.01 | locus YDR001C, strain nth1, hits give low values 0.999 | locus YDR069C, strain doa4, hits give low values 1 | locus YDR101C, strain arx1, hits give low values 1 | locus YDR137W, strain rgp1, hits give low values 0.988 | locus YDR150W, strain NUM1, hits give low values 1 | locus YDR159W, strain sac3, hits give low values 0.989 | locus YDR162C, strain NBP2, hits give low values 0.966 | locus YDR195W, strain ref2 0.998 | locus YDR297W, strain sur2, hits give low values 1 | locus YDR318W, strain mcm21, hits give low values 1.01 | locus YDR334W, strain swr1, hits give low values 1 | locus YDR335W, strain msn5, hits give low values 0.989 | locus YDR388W, hits give low values 1.01 | locus YDR392W, strain spt3, hits give low values 0.928 | locus YDR502C, strain sam2, hits give low values 1 | locus YEL003W, strain gim4, hits give low values 0.998 | locus YEL037C, strain rad23, hits give low values 0.99 | locus YEL061C, strain CIN8 (second series), hits give low values 0.991 | locus YEL061C, strain CIN8, hits give low values 0.991 | locus YER015W, strain faa2, hits give low values 1 | locus YER016W, strain bim1, hits give low values 0.997 | locus YER110C, hits give low values 1.01 | locus YER111C, strain swi4, hits give low values 0.993 | locus YER155C, strain BEM2 (second series), hits give low values 0.994 | locus YER155C, strain BEM2, hits give low values 0.992 | locus YER167W, strain BCK2, hits give low values 1.01 | locus YFR010W, strain ubp6, hits give low values 1.01 | locus YGL078C, strain dbp3, hits give low values 1.01 | locus YGL086W, strain mad1, hits give low values 1 | locus YGL167C, strain pmr1, hits give low values 0.997 | locus YGL173C, strain kem1, hits give low values 0.993 | locus YGL227W, strain vid30, hits give low values 0.993 | locus YGL240W, strain doc1, hits give low values 1 | locus YGL248W, strain PDE1, hits give low values 1.01 | locus YGL253W, strain hxk2, hits give low values 0.994 | locus YGR078C, strain PAC10, hits give low values 0.992 | locus YGR135W, strain pre9, hits give low values 0.996 | locus YGR229C, strain SMI1, hits give low values 0.99 | locus YGR252W, strain gcn5, hits give low values 0.953 | locus YHR013C, strain ard1, hits give low values 0.974 | locus YHR027C, strain rpn1, hits give low values 0.992 | locus YHR030C, strain SLT2, hits give low values 1.01 and 1.04 | locus YHR079C, strain IRE1 (second series), hits give low values 1.02 | locus YHR079C, strain IRE1, hits give low values 1.05 | locus YHR094C, strain hxt1, hits give low values 1.01 | locus YHR129C, strain ARP1, hits give low values 1.02 | locus YHR142W, strain chs7, hits give low values 0.995 | locus YHR200W, strain rpn10, hits give low values 1 | locus YIL066C, strain RNR3, hits give low values 1 | locus YIL073C, strain SPO22, hits give low values 0.997 | locus YIL125W, strain kgd1, hits give low values 1.01 | locus YIR030C, strain dcg1, hits give low values 1.02 | locus YJL092W, strain hpr5, hits give low values 0.999 | locus YJL095W, strain BCK1 (second series), hits give low values 1 | locus YJL095W, strain BCK1, hits give low values 1.02 | locus YJL115W, strain asf1, hits give low values 0.995 | locus YJL129C, strain trk1, hits give low values 0.992 | locus YJL134W, strain LCB3, hits give low values 1 | locus YJL154C, strain vps35, hits give low values 0.997 | locus YJL164C, strain tpk1, hits give low values 0.991 | locus YJL166W, strain qcr8, hits give low values 0.994 | locus YJL168C, strain set2, hits give low values 1.01 | locus YJL187C, strain SWE1 (second series), hits give low values 1.01 | locus YJL187C, strain SWE1, hits give low values 0.999 | locus YJR043C, strain POL32, hits give low values 1.01 | locus YJR066W, strain TOR1, hits give low values 0.976
